Compounds with a hit are over-represented: about 0.25% of the library has one in this group of screens.
Tb PGK inh: qHTS Assay to Find Inhibitors of Phosphoglycerate Kinase; PGK/GAPDH coupled, Kinase-Glo luminescence, 60 min; Phosphoglycerate kinase, glycosomal (Trypanosoma brucei brucei), P07378; actives 0.043% (n = 380,000); AID 602233, 2012; Potency, µM (highest dose often 57.5 µM), most hits filed as inhibitors; also: nearly all actives have a fitted effect of over 60% in size
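Recombinant glycosomal PGK reaction used 1,3-bisphosphoglycerate generated in-well by GAPDH (100nM final) in 100mM TEA pH 7.6, 5mM MgCl2, 0.01% Tween-20. After 60 minutes at room temperature, ATP was read by Kinase-Glo Plus luminescence end-point.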
Tb PFK inh-1: qHTS Assay to Find Inhibitors of T. brucei phosphofructokinase. ATP-dependent 6-phosphofructokinase (Trypanosoma brucei brucei), O15648. T. brucei PFK, ADP-Glo luminescence. Potency, µM (series often up to 57.5 µM), most hits filed as inhibitors. actives 0.17% (n = 330,000). AID 485367, 2010; also: nearly all actives have a fitted effect of over 60% in size
Target sequence (O15648 whole entry, looked up): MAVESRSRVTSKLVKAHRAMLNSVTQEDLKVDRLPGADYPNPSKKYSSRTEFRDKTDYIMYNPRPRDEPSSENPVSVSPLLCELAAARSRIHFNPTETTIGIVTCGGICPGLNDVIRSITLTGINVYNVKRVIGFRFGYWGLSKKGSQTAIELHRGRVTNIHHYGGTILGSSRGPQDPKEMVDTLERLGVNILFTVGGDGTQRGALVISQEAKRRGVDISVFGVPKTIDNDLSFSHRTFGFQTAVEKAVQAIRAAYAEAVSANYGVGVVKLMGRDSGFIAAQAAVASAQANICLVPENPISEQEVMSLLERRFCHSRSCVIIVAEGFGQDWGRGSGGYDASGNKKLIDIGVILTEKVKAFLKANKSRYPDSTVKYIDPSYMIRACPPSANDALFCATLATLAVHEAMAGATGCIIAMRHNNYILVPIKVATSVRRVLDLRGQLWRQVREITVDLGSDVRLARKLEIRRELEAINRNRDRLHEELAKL
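ADP-Glo luminescence quantified ADP after 45 min at room temperature, with 1.25 nM T. brucei PFK, 0.1 mM ATP and 0.5 mM fructose-6-phosphate in pH 8.0 TEA buffer. qHTS titrations up to 57 µM; curves classified by quality.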
USP2a inh: qHTS Assay for Inhibitors of Ubiquitin-specific Protease USP2a Using CHOP2 as the Reporter; actives 0.01% (n = 330,000); AID 463254, 2010; USP2 core, Ub-CHOP2 coupled fluorogenic reporter, 485/531; Potency, µM (highest dose often 38.3 µM), usual class: inhibitors
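Cell-free coupled assay: 10nM USP2 core preincubated 30min RT with compound in Tris-HCl pH 8.0/CaCl2/CHAPS buffer, then 25nM Ub-CHOP2 and 25nM reporter substrate; fluorescence (Ex 485/Em 531) read after 60min RT, normalized to NEM inhibition, concentration-response curves fitted.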
RGS4 inh: Inhibitors of Regulator of G Protein Signaling (RGS) 4: qHTS; Transcreener GDP fluorescence polarization, RGS4-accelerated GTP hydrolysis; Potency, µM (top dose mostly 114 µM), usual class: inhibitors; Regulator of G-protein signaling 4 (Homo sapiens), P49798; actives 0.039% (n = 390,000); AID 504845, 2011; also: nearly all actives have a fitted effect of over 75% in size
Target sequence (P49798 whole entry, looked up): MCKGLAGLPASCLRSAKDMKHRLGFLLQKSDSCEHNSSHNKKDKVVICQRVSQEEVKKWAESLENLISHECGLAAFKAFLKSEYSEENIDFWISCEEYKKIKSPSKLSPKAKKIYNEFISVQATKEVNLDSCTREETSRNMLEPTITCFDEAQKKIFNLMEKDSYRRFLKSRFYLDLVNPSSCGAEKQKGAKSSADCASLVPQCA
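MLSMR compounds (23 nl, pin-transferred) preincubated 10 min at room temperature with a 500nM (2x) first reagent, then RGS4 at 900nM (2x) plus Transcreener GDP mix added; fluorescence polarization (620/688 nm) read before and after 90 min at 30 °C.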
BCR signal inh: qHTS Assay to Find Inhibitors of Chronic Active B-Cell Receptor Signaling; Potency, µM (series often up to 46.1 µM), most hits filed as inhibitors; actives 0.05% (n = 340,000); ABC-DLBCL IkBa-CBG/CBR reporter, luminescence ratio, 4 h; active = well fitted inhibition curve with a large enough effect in the signal ratio, with a control signal flat, not every such curve was filed as active; inconclusive = small, poorly fitted or top-dose-only effect, or effect the other way, or a change in a side signal; the % refers to the signal ratio
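Compounds up to 46 uM were incubated four hours with TMD8 cells whose green CBG68 luciferase is fused to IkappaBalpha; red CBR luminescence normalised the signal, and concentration-effect curves were fitted to fusion, red and ratio data.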
Tb PFK KinaseGlo: Tb PFK orthogonal confirmatory assay using ATP depletion (Kinase-Glo Plus) as an alternative measure of Tb PFK activity: Hit Validation; shares compounds with Tb PFK inh-1; Tb PFK enzyme, ATP depletion, Kinase-Glo Plus luminescence; Potency, µM (titrated, usually from 57.5 µM); actives 47% (n = 1,100); calls by dose curve; also: nearly all actives have a fitted effect of over 60% in size
Tb PFK inh-2: Inhibitors of T. brucei phosphofructokinase: Hit Validation; shares compounds with Tb PFK inh-1; purified T. brucei PFK, ADP-Glo luminescence, 45 min; Potency, µM (series often up to 57.5 µM), hits mostly inhibitors; actives 41% (n = 1,100); AID 504637, 2011; also: nearly all actives have a fitted effect of over 60% in size
Hits are given with their value. Unless noted, calls follow the shape of the dose curve; as a rule, active = well fitted curve in the direction sought with a large enough effect; inconclusive = small, poorly fitted or top-dose-only effect, or another doubt; inactive = no such curve, though single readings can be large; an effect the other way counts as inactive or inconclusive.

CC(=O)c1c(C)nc(-c2ccc(Cl)cc2)nc1N=CN(C)C was read as Tb PGK inh inactive, Tb PFK inh-1 2.7µM, USP2a inh inactive, RGS4 inh inactive, BCR signal inh inactive, Tb PFK KinaseGlo 9.5µM and Tb PFK inh-2 12µM.
O=C(c1cccn(Cc2cccc(Cl)c2)c1=O)N1CCOCC1 was read as Tb PGK inh inactive, Tb PFK inh-1 24µM, USP2a inh inactive, RGS4 inh inactive, BCR signal inh inactive, Tb PFK KinaseGlo 21µM and Tb PFK inh-2 24µM.
`CCc1nc2c(cnn2-c2ccc(Cl)cc2)c(=O)n1-c1ccc(OC)c(Cl)c1` gave Tb PGK inh inactive and RGS4 inh inactive.
CC(=O)c1sc(-c2ccc(Cl)cc2)nc1C was read as Tb PGK inh inactive, Tb PFK inh-1 inactive, USP2a inh inactive, RGS4 inh inactive and BCR signal inh inconclusive.
`CC1=C(SCc2ccccc2)C(=O)c2ccccc2C1=O` gave Tb PGK inh inactive and RGS4 inh inactive.
Screening Cc1cc(C)nc(NS(=O)(=O)c2ccc(NC(=O)c3cc(=O)c4ccccc4o3)cc2)n1 returned Tb PGK inh inactive, Tb PFK inh-1 inconclusive, USP2a inh inactive, RGS4 inh inactive, BCR signal inh inconclusive, Tb PFK KinaseGlo inactive and Tb PFK inh-2 inconclusive.
Cc1ccc2c(=O)cc(C(=O)Nc3ccc(S(=O)(=O)Nc4nc(C)cc(C)n4)cc3)oc2c1 was read as Tb PGK inh inactive and RGS4 inh inactive.
Screening NC(=S)N/N=C1\CCSc2ccc(Cl)cc21 returned Tb PGK inh inactive, Tb PFK inh-1 inactive, USP2a inh inactive, RGS4 inh inactive and BCR signal inh inconclusive.
For Nc1c(C(=O)NC2CC2)sc2nc3c(c(-c4ccco4)c12)CC/C3=C/c1ccco1 the results were Tb PGK inh inconclusive, Tb PFK inh-1 6.7µM, USP2a inh 22µM, RGS4 inh inconclusive, BCR signal inh inactive, Tb PFK KinaseGlo inconclusive and Tb PFK inh-2 inconclusive.
Screening S=C1CCSc2ccc(Cl)cc2N1 returned Tb PGK inh inactive, Tb PFK inh-1 inconclusive, USP2a inh inactive, RGS4 inh inactive, BCR signal inh inactive, Tb PFK KinaseGlo inconclusive and Tb PFK inh-2 inconclusive.
Screening Cc1ccccc1OCc1nc2c3cnn(-c4cccc(F)c4)c3ncn2n1 returned RGS4 inh inactive.
O=C(NNc1nc2ccccc2s1)c1ccc(F)cc1 was read as Tb PGK inh inactive, Tb PFK inh-1 inactive, USP2a inh inactive, RGS4 inh inactive and BCR signal inh inconclusive.
Screening Cc1nc(SCc2ccc(O)c([N+](=O)[O-])c2)n[nH]1 returned Tb PGK inh inactive, Tb PFK inh-1 inactive, USP2a inh inactive, RGS4 inh inactive and BCR signal inh inactive.
`NC(=O)c1sc2nc3c(c(-c4ccco4)c2c1N)CCC3` gave Tb PGK inh inactive, Tb PFK inh-1 inactive, USP2a inh inactive, RGS4 inh inactive and BCR signal inh inconclusive.
Screening CCOC(=O)c1ccc(NC(=O)C(C)N(c2ccc(OCC)cc2)S(C)(=O)=O)cc1 (stereo not drawn) returned Tb PGK inh inactive and RGS4 inh inactive.
Screening CC(C)NC(=S)NNc1nc2ccccc2s1 returned Tb PGK inh inactive, Tb PFK inh-1 inconclusive, USP2a inh inactive, RGS4 inh inconclusive, BCR signal inh inconclusive, Tb PFK KinaseGlo 8.5µM and Tb PFK inh-2 7.6µM.
`O=C(COC(=O)c1ccc(Cl)c(S(=O)(=O)N2CCOCC2)c1)Nc1ccc2[nH]c(=O)[nH]c2c1` gave Tb PGK inh inactive, Tb PFK inh-1 inconclusive, USP2a inh inactive, RGS4 inh inactive, BCR signal inh inactive, Tb PFK KinaseGlo inconclusive and Tb PFK inh-2 inconclusive.
`Cc1ccc(S/C(=N/S(=O)(=O)c2ccc(Cl)cc2)c2ccccc2)cc1` gave RGS4 inh inactive.
Cc1nc(SCc2ccc(O)c([N+](=O)[O-])c2)c([N+](=O)[O-])[nH]1 was read as Tb PGK inh inactive, Tb PFK inh-1 inconclusive, USP2a inh inactive, RGS4 inh inconclusive, BCR signal inh inactive, Tb PFK KinaseGlo inactive and Tb PFK inh-2 inactive.
Screening C=CCNc1oc(-c2cccc(Cl)c2)nc1C#N returned Tb PGK inh inactive, Tb PFK inh-1 27µM, USP2a inh inactive, RGS4 inh inactive, BCR signal inh inconclusive, Tb PFK KinaseGlo 17µM and Tb PFK inh-2 30µM.
Screening Cc1ccc(NCc2ccc(O)c3ncccc23)cc1 returned Tb PGK inh inactive, Tb PFK inh-1 inconclusive, USP2a inh inactive, RGS4 inh inactive, BCR signal inh inconclusive, Tb PFK KinaseGlo inactive and Tb PFK inh-2 inactive.
For O=C1CC2(CCCC2)CC(=O)N1CCCCNCC1COc2ccccc2O1 (stereo not drawn) the results were RGS4 inh inactive.
Screening COc1ccc(S(=O)(=O)N(CC(=O)Nc2ccc(OC)cc2OC)c2ccc(Cl)cc2)cc1 returned Tb PGK inh inactive and RGS4 inh inactive.
`CC(=O)c1c(C)nc(-c2ccc(Cl)cc2)nc1N` gave Tb PGK inh inactive, Tb PFK inh-1 inconclusive, USP2a inh inactive, RGS4 inh inactive, BCR signal inh inconclusive, Tb PFK KinaseGlo inconclusive and Tb PFK inh-2 inconclusive.
Screening CCOc1ccccc1CNC(=O)c1sc2ncccc2c1-n1cccc1 returned Tb PGK inh inactive and RGS4 inh inactive.
`N#Cc1ccc(NC(=O)C2Cc3ccccc3CN2S(=O)(=O)c2ccc(F)cc2)cc1` (stereo not drawn) gave RGS4 inh inactive.
Cc1ccc(NCc2ccc(O)c3ncccc23)cc1C was read as Tb PGK inh inactive, Tb PFK inh-1 inactive, USP2a inh inactive, RGS4 inh inactive and BCR signal inh inconclusive.
`O=C1C(SCCO)=C(SCCO)C(=O)c2ccccc21` gave Tb PGK inh inactive, Tb PFK inh-1 9.5µM, USP2a inh inactive, RGS4 inh 3.4µM, BCR signal inh inconclusive, Tb PFK KinaseGlo 0.6µM and Tb PFK inh-2 inconclusive.

Source: PubChem (National Center for Advancing Translational Sciences (NCATS))
